A selection: hits, their analogues and other compounds. The true share with any hit is near 18%.
TDP1 cell noCPT: qHTS for Inhibitors of human tyrosyl-DNA phosphodiesterase 1 (TDP1): qHTS in cells in absence of CPT; AID 686978, 2013; Potency, µM (top dose mostly 46.2 µM), usual class: inhibitors; DT40 Tdp1-/- hTDP1 cells, no CPT, ATP luminescence, 48 h; 420,000 compounds, 15% hits; also: nearly all actives have a fitted effect of over 55% in size
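DT40 Tdp1-/-;hTDP1 cells, no CPT (DMSO vehicle only), 400 cells/well; compounds pin-transferred; ≥48 hr, 37 °C; CellTiter-Glo 30 min RT dark, luminescence read.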
GCN5L2 inh: inhibitors of human GCN5L2 histone acetyltransferase. GCN5L2 HAT assay, ThioGlo1 CoA-SH fluorescence. Potency, µM (titrated, usually from 58.9 µM), usual class: inhibitors. 390,000 compounds, 0.21% hits. Q92830. AID 504327
Target sequence (Q92830 whole entry, looked up): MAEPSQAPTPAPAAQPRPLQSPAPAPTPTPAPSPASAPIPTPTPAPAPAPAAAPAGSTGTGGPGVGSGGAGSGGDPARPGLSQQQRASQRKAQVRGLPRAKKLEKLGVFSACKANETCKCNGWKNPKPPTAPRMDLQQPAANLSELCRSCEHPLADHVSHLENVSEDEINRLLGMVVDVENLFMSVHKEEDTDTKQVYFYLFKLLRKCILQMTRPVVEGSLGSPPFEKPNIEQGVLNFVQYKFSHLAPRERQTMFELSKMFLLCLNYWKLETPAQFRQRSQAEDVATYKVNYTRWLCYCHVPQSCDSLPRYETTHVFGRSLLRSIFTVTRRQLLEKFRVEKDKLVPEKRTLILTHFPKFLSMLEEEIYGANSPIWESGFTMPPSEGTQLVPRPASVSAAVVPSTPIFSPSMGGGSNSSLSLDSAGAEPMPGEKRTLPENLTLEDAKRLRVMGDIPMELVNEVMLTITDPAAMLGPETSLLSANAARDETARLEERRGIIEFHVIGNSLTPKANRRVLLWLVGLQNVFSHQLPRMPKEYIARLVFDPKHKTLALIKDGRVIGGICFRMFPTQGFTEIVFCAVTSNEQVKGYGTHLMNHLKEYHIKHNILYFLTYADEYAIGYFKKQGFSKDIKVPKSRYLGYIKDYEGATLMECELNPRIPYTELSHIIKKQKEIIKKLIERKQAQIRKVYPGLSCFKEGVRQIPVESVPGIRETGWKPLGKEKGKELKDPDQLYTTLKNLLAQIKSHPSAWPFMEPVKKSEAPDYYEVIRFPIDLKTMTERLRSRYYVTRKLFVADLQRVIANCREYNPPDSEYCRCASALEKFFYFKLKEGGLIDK
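ThioGlo1-coupled HAT assay: 20nM GCN5L2, 70uM acetyl-CoA, 75uM H3(1-25) peptide, pH 7.5. Fluorescence read at 340/540nm at start and after 20 min at room temperature.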
PLK1 PBD block: inhibitors of human PLK1 polo-box domain binding. P53350. Plk1 PBD binding of FITC phosphopeptide, fluorescence polarization. Potency, µM, actives largely listed as inhibitors. 360,000 compounds, 2.8% hits. AID 720504; also: series mostly up to about 57 µM; nearly all actives have a fitted effect of over 65% in size
VDR inhibitor: inhibitors of human vitamin D receptor | VDR-SRC2-3 peptide fluorescence polarization, 2 h | Potency, µM, most hits filed as inhibitors | 400,000 compounds, 0.93% hits
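The screen uses fluorescence polarization to detect compounds that interfere with recruitment of the SRC2-3 coactivator peptide to VDR; plates are read after 2 h at room temperature.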
TDP1 inh: blocks human tyrosyl-DNA phosphodiesterase 1; Q9NUW8; recombinant TDP1, AlphaScreen DNA substrate cleavage; Potency, µM (highest dose often 130 µM), actives largely listed as inhibitors; 350,000 compounds, 0.28% hits; also: nearly all actives have a fitted effect of over 40% in size
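Tdp1 1 nM final; 15 min RT w/ cpd; substrate 15 nM, 5 min; beads 10 ug/ml, 10 min; AlphaScreen read. Neg ctrl: no enzyme.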
DT40 TDP1 CPT: DT40-hTDP1 cell growth loss with CPT; chicken DT40 Tdp1-/-;hTDP1 cells + 20 nM CPT, ATP luminescence, 48 h; Potency, µM (titrated, usually from 46.2 µM), hits mostly inhibitors; 420,000 compounds, 12% hits; AID 686979; also: nearly all actives have a fitted effect of over 55% in size
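Cell growth measured by CellTiter-Glo luminescence after a minimum 48 h, 37 C compound exposure with 20 nM CPT in Tdp1-knockout DT40 cells stably expressing hTDP1, seeded 400/well; qHTS titration format.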
A number is an active result; 0 = inactive; ? = inconclusive; - = no result shown; [ ] = remark or other dose. Calls follow the shape of the dose curve; as a rule, active = well fitted curve in the direction sought with a large enough effect; inconclusive = small, poorly fitted or top-dose-only effect, or another doubt; inactive = no such curve, though single readings can be large; an effect the other way counts as inactive or inconclusive.

SMILES	TDP1 cell noCPT	GCN5L2 inh	PLK1 PBD block	VDR inhibitor	TDP1 inh	DT40 TDP1 CPT
CC(=O)Nc1ccc(-c2ccnc3c2CC(C(=O)Nc2cccnc2)O3)cc1 (stereo not drawn)	3.7µM	-	0	-	-	5.2µM
COc1ccccc1-c1noc(-c2ccc(N3CCOCC3)c([N+](=O)[O-])c2)n1	13µM	0	-	0	0	21µM
CNCCOc1nc(N2CCOCC2)nc(C)c1[N+](=O)[O-]	0	0	0	0	0	0
Cc1ccc(NC(=O)NNC(=O)c2ccc3c(c2)NC(=O)C(C)(C)O3)cc1	0	0	0	0	-	0
CCCC(=O)Nc1nnc(S(=O)(=O)N(CC)c2ccc(OC)cc2)s1	0	0	0	0	-	0
CCOC(=O)c1cnc2c(C)cccc2c1NCc1ccco1	0	0	0	0	0	0
O=C(NCc1ccc(F)cc1)c1c(O)nc2ccccn2c1=O	21µM	0	-	0	0	?
Cc1occc(=O)c1O	0	0	0	0	0	0
Cc1ccc(C(=O)Nc2sc3c(c2C(=O)O)CCC(C)C3)o1 (stereo not drawn)	21µM	0	0	0	0	?
Cc1nnc(SC(C)C(=O)Nc2ccc(N3CCOCC3)cc2)n1Cc1ccccc1 (stereo not drawn)	0	0	0	0	0	0
COc1cc(-c2cc(=O)c3c(C)cc(O)cc3o2)cc(OC)c1OC	8.2µM	-	0	0	-	?
CCc1ccc(S(=O)(=O)NCc2cn3ccccc3n2)s1	?	0	0	0	0	?
CC(C)(C)c1ccc(C(=O)NCc2nnc(SCC(=O)NC3CCCCC3)o2)cc1	21µM	0	0	0	0	8.2µM
Cc1cc(C)c2c(=O)n(CC(=O)Nc3ccc(Br)c(C)c3)sc2n1	9.2µM	?	3µM	?	-	8.2µM
COc1ccccc1NC(=O)Nc1nc(CC(=O)N2CCN(c3ccccc3F)CC2)cs1	18µM	0	0	0	0	?
Cc1cccc(NC(=O)C(=O)NNC(=O)c2ccc(C(C)(C)C)cc2)c1	?	0	0	0	-	?
COc1ccc(C(C(=O)Nc2ccc3c(c2)OCO3)N(C)C(=O)Cc2c[nH]c3ccccc23)cc1 (stereo not drawn)	?	0	0	0	0	18µM
Cc1cc(NS(=O)(=O)c2ccc(NC(=O)CSc3nc4ncccc4[nH]3)cc2)nc(C)n1	0	0	0	0	0	0
Cc1cc(OCC(=O)N2CCN(c3ccccn3)CC2)cc(C)c1Br	16µM	0	0	0	0	?
Cc1ccc(OC/C(O)=C(\C#N)c2nc3ccccc3s2)cc1	?	0	0	0	0	?
COC(=O)CCCn1cc(CN2CC(N(C)C)CS2(=O)=O)nn1 (stereo not drawn)	0	-	0	-	-	0
COc1ccc(C(CNC(=O)c2cccc(S(=O)(=O)N3CCCCC3)c2)N2CCCC2)cc1 (stereo not drawn)	0	0	0	0	0	0
CCCCCCCCCCCCCCC[C@@H](O)[C@H](CO)NC(C)=O	0[4.12 µM]	0	-	0	0	0[4.12 µM]
CC(=O)Nc1ccc(S(=O)(=O)NNC(=O)c2cccc(Cl)c2)cc1	0	0	24µM	0	0	0
Fc1ccccc1-n1[nH]nnc1=S	?	-	?	45µM	0	?
SMILES	TDP1 cell noCPT	GCN5L2 inh	PLK1 PBD block	VDR inhibitor	TDP1 inh	DT40 TDP1 CPT
CN(C)S(=O)(=O)c1ccc(/C(O)=C2/C(=O)C(=O)N(CCCN3CCOCC3)C2c2ccncc2)cc1 (stereo not drawn)	0	-	0	0	-	0
COc1ccc(-c2noc(-c3nnn(-c4cc(C)ccc4C)c3N)n2)cc1	?	0	-	0	0	?
CC(C)(C)Nc1nc(Cl)nc(NCc2ccccc2)n1	?	0	0	0	-	18.4µM
O=S(=O)(c1ccc(Cl)cc1)N1CCN(c2ncnc3sccc23)CC1	5.8µM	0	0	0	0	6.5µM
COc1cccc(CCC(=O)N(C)C2CCCN(Cc3ccccc3F)C2)c1 (stereo not drawn)	?	0	0	0	-	0
CCOc1ccc2c(=O)c(Oc3ccccc3)c(C)oc2c1	21µM	0	0	0	0	?
CCOC(=O)C1CCN(CC(=O)Nc2cc(S(=O)(=O)N3CCCCC3)ccc2Cl)CC1	21µM	0	0	0	0	21µM
O=S1(=O)NC(CC2=CCCCC2)C2CCCCC2O1 (stereo not drawn)	0	0	0	0	-	7.3µM
Clc1ccc(-n2ncc3c(N4CCCC4)ncnc32)cc1	0	0	0	0	0	0
Brc1ccc(-c2nnc3c4ccccc4nc(N4CCOCC4)n23)cc1	?	0	0	0	0	?
COc1ccc(S(=O)(=O)n2cccc2)cc1	0	-	0	0	-	0
COc1ccc(N(CC(=O)NCc2ccc3c(c2)OCO3)S(=O)(=O)c2ccccc2[N+](=O)[O-])c(OC)c1	?	0	0	0	0	26µM
CCOc1cc(C(=O)NCCc2csc(-c3ccc(C)cc3)n2)cc(OCC)c1OCC	16µM	0	-	0	0	?
CC(=O)Oc1ccc(N2C(=O)C3C(C2=O)C(C(=O)c2ccc(Cl)cc2)N2CCCC32)cc1 (stereo not drawn)	18µM	0	24µM	0	0	?
CC(C)Cn1c(SCC(=O)N2CCN(S(=O)(=O)c3ccccc3)CC2)nc2ccccc21	?	0	0	0	0	18µM
Cc1nc2ccccn2c1C(=O)CSc1ccc(Cl)cc1Cl	18µM	0	0	0	0	?
c1ccc2c(c1)CCCC2C1=NCCN1 (stereo not drawn)	0	0	0	0	0	0
CC(C)CC(=O)C1CCCN(C(=O)c2ccc3oc(Cc4ccccc4)nc3c2)C1 (stereo not drawn)	23µM	0	0	0	0	23µM
Cc1ccc(C)c(N2CCN(S(=O)(=O)c3ccc4[nH]c5c(c4c3)CCCCC5)CC2)c1	-	0	-	0	0	-
COc1cc2c(C(=O)N3CCN(c4ccc(F)cc4)CC3)cn(CC(C)C)c(=O)c2cc1OC	?	0	-	0	0	?
O=C(Nc1ccc2oc(-c3ccccc3)nc2c1)c1ccco1	?	0	0	0	0	?
O=C(NCc1cccc(F)c1)c1cccc2c1C(=O)c1ccc(Cl)cc1S2(=O)=O	0	0	0	0	0	?
CCOc1ccc(C2/C(=C(\O)c3cccc(OC)c3)C(=O)C(=O)N2c2ccccn2)cc1OC (stereo not drawn)	0	0	0	0	0	0
O=C(N/N=C/c1ccc([N+](=O)[O-])cc1)c1cc(C2CC2)nc2ccccc12	7.3µM	0	0	0	-	9.2µM
Cc1cc2oc(=O)c(CC(=O)NCCCO)c(C)c2c2occ(C(C)(C)C)c12	0	0	0	0	-	?
